In ChEMBL document CHEMBL3988442, “University of Dundee, Small-Polar-MMV Screening Library” (2021):
For some of these results: Measured potencies and affinities stand elsewhere.

Tests used:
Set-up in all cases: scale not given: direction of the effect not stated beside the values
[1] = target: Protein translocase subunit SecA (Escherichia coli (strain K12)) (UniProt P10408); assay: Assay to Identify E. coli SecA ATPase Inhibitors; format: functional; details: 30 µM
[2] = target: T1, Ubiquitin-activating enzyme e1, putative (Leishmania donovani (strain BPK282A1)) (UniProt E9BSI1); assay: Leishmania donovani Ubiquitin Activating Enzyme (LdE1); format: functional; details: 30 µM
T1 sequence (whole entry): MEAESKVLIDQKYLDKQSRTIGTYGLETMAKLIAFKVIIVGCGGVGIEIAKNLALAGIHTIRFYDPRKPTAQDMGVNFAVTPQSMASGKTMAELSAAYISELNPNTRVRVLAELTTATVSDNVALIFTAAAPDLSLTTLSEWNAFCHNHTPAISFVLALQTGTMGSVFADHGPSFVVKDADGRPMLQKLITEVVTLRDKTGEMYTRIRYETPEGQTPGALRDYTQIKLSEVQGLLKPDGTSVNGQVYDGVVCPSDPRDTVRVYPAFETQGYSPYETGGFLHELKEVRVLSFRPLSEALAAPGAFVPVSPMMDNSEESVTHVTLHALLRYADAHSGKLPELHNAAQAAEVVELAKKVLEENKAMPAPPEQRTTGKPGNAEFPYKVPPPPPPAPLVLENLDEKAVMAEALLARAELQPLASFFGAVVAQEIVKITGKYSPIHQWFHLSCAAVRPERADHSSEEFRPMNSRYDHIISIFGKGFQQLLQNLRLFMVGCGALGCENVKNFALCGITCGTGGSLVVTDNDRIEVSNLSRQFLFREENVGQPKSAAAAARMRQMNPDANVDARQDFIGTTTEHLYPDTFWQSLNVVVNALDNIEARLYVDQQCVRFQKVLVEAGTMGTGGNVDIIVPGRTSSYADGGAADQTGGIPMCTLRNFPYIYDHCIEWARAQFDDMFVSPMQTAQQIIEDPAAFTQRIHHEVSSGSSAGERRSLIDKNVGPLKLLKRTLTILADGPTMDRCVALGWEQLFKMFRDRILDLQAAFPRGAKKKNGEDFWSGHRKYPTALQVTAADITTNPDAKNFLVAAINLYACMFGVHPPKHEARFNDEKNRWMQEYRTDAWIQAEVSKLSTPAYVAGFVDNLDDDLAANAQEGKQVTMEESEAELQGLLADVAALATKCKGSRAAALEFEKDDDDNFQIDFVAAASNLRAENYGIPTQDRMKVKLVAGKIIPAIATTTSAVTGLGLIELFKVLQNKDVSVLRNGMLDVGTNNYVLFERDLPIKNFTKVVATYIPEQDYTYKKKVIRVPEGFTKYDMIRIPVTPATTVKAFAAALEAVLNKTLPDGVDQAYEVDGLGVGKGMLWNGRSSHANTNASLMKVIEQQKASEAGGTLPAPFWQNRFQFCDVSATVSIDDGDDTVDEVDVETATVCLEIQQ

[3] = target: Sialic acid-binding Ig-like lectin 9 (Homo sapiens) (UniProt Q9Y336); assay: Hs-Siglec9 ALPHAscreen SOP 20170721; details: 10 µM
Trypanosoma cruzi = assay: Trypanosoma cruzi phosphomannomutase and mannose-1-phosphate guanylyltransferase assay; format: functional; details: 10 µM
[4] = target: T2, Arginase-2, mitochondrial (Homo sapiens) (UniProt P78540); assay: in vitro enzyme assay to detect the production of urea directly proportional to the activity of Arginase II; format: functional; details: 33.3 µM; note: in the data most compounds retested in dose-response had high values
T2 sequence (whole entry): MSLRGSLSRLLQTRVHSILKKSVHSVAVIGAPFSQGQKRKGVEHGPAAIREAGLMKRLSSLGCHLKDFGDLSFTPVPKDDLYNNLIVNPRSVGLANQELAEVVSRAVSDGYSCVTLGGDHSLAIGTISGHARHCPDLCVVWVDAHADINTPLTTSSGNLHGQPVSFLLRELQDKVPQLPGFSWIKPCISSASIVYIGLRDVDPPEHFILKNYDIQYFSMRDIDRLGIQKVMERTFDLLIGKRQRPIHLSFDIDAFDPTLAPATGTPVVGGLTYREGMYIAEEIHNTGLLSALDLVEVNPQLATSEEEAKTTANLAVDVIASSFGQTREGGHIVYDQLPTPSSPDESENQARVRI

[5] = target: T3, Proteasome subunit beta (Trypanosoma cruzi) (UniProt O96673); assay: Trypanosoma cruzi proteasome chymotrypsin-like activity (TcProtChymo) assay.; note: in the data most compounds retested in dose-response had high values; format: functional; details: 9.37 µM
T3 sequence (whole entry): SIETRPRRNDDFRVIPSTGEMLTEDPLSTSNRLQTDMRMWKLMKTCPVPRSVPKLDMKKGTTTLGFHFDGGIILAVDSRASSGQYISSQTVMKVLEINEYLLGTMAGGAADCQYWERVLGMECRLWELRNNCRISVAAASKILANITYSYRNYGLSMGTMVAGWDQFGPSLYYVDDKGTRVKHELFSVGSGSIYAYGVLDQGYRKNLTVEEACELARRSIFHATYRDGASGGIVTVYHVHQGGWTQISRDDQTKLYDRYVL

Homo sapiens = species on record: Homo sapiens; assay: To identify inhibition of the IFN signalling (Jak-Stat) pathway via expression of an eGFP reporter gene under the control of an IFN-stimulated response element (ISRE) containing MxA promoter.; format: functional; details: 30 µM
[6] = target: T4, Tyrosyl-tRNA synthetase, putative (Trypanosoma cruzi (strain CL Brener)) (UniProt Q4DSP6); assay: Trypanosoma cruzi tyrosyl tRNA synthetase (TcYRS) _High Tyrosine SOP; format: functional; details: 30 µM; note: in the data most compounds retested in dose-response had high values
T4 sequence (whole entry): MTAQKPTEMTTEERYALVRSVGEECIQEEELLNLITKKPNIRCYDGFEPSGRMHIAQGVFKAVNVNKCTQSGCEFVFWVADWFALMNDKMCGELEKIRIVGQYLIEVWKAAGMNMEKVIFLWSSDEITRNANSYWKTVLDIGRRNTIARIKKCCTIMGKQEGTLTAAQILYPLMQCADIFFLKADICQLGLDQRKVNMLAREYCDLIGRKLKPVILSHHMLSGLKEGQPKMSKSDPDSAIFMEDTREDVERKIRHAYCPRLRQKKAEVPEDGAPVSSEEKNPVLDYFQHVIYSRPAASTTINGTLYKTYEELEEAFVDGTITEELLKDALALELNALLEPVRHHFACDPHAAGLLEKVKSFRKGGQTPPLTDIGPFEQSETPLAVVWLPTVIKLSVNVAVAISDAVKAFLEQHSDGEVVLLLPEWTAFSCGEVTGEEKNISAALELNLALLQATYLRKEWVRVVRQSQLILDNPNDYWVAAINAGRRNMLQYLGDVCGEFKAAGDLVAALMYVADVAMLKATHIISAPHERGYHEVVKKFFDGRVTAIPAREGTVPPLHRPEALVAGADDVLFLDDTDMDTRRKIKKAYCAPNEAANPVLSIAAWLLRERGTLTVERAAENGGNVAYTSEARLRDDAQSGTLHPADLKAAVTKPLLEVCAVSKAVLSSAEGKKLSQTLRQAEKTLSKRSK

[7] = target: T4, Tyrosyl-tRNA synthetase, putative (Trypanosoma cruzi (strain CL Brener)); assay: Trypanosoma cruzi tyrosyl tRNA synthetase (TcYRS) SOP; format: functional; details: 30 µM
[8] = target: Chromo domain-containing protein 1 (Saccharomyces cerevisiae (strain ATCC 204508 / S288c) (Baker's yeast)) (UniProt P32657); assay: ScCHD-1 Enzyme Inhibition Assay; format: functional; details: 30 µM; note: in the data most compounds retested in dose-response had high values
Sequence of Chromo domain-containing protein 1 (Saccharomyces cerevisiae (strain ATCC 204508 / S288c) (Baker's yeast)) (P32657 whole entry, the tested form may be a part): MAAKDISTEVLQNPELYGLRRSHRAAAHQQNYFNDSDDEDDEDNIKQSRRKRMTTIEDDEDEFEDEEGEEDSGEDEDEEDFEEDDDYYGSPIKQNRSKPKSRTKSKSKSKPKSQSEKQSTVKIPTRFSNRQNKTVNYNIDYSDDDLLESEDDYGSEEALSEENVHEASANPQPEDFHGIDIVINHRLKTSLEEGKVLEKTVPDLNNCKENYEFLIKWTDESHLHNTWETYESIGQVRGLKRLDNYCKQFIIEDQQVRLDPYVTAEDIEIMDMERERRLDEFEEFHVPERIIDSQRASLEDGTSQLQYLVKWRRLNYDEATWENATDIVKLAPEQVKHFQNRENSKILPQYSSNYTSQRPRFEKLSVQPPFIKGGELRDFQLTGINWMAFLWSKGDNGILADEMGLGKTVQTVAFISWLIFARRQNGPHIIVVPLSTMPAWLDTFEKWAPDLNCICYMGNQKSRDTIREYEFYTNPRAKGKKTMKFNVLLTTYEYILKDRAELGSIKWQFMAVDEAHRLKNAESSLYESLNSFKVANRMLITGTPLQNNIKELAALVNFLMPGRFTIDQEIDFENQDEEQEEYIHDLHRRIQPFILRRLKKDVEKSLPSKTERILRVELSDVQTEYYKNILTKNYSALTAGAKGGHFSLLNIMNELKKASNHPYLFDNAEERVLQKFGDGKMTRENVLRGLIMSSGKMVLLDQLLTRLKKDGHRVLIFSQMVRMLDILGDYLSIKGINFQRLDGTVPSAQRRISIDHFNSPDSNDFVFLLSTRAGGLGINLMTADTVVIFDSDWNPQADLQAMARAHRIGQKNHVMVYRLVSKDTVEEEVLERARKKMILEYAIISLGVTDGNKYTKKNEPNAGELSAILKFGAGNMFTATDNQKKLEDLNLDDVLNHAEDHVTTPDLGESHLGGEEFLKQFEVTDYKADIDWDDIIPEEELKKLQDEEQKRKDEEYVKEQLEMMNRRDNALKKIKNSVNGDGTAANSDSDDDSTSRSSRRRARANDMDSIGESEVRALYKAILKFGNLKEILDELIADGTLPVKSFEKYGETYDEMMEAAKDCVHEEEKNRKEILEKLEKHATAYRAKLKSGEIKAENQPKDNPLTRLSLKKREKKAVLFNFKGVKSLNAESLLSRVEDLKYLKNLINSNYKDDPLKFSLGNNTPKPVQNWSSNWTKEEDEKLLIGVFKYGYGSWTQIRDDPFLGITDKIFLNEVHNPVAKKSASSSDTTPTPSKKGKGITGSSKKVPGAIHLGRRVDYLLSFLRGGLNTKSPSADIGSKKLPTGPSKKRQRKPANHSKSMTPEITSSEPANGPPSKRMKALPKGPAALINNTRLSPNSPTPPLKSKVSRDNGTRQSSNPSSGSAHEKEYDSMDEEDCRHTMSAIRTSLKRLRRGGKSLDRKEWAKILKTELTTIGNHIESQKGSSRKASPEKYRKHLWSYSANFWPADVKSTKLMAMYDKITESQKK

Sequence of Sialic acid-binding Ig-like lectin 9 (Homo sapiens) (Q9Y336 whole entry): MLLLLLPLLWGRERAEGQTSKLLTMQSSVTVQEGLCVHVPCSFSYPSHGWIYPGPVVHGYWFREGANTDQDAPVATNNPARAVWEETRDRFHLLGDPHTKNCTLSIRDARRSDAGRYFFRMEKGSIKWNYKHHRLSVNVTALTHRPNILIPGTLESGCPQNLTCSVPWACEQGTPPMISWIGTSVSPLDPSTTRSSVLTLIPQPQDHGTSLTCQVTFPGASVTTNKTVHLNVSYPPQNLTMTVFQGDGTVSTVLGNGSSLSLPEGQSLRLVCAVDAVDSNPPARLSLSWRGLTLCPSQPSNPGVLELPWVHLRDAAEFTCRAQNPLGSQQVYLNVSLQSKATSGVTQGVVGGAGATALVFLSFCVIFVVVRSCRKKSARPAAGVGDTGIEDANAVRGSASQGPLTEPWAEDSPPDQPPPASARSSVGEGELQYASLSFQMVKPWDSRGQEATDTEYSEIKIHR
Sequence of Protein translocase subunit SecA (Escherichia coli (strain K12)) (P10408 whole entry): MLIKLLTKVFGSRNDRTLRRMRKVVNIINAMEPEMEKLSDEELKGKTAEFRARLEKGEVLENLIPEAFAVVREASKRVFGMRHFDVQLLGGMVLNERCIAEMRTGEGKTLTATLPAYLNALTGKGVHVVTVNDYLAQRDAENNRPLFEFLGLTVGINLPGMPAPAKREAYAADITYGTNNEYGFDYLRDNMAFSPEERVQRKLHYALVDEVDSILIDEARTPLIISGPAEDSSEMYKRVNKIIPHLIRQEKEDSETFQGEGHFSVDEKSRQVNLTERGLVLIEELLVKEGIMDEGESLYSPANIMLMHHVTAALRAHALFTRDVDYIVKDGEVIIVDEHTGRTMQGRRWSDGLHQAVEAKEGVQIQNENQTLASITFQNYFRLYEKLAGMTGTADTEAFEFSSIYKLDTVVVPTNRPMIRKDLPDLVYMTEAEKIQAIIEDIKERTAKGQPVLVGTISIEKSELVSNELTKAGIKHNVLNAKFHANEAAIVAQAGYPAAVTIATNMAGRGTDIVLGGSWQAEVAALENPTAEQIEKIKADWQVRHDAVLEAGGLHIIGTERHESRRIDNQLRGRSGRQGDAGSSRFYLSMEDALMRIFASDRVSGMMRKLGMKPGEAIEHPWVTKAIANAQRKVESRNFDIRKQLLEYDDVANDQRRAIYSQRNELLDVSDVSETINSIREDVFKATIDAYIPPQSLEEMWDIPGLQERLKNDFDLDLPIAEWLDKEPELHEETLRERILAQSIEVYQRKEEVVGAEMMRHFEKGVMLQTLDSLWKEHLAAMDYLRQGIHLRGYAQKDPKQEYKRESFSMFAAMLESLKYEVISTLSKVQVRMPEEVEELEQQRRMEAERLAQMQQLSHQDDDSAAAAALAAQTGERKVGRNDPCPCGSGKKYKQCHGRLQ

| Compound | Percent Effect [1] | Percent Effect [2] | Percent Effect [3] | Percent Effect (Trypanosoma cruzi) | Percent Effect [4] | Percent Effect [5] | Percent Effect (Homo sapiens) | Percent Effect [6] | Percent Effect [7] | Percent Effect [8] |
| --- | --- | --- | --- | --- | --- | --- | --- | --- | --- | --- |
| Cc1nc(-c2nnc[nH]2)sc1C(=O)N(Cc1cccnc1)C1CC1 | -4.44% | 12.8% | -5.72% | 6.67% | -0.41% | 7.42% | 9.73% | 2.39% | 18.1% | -6.07% |
| O=C(Cc1cn2ccsc2n1)N1CCCC(n2cncn2)C1 (stereo not given) | -3.72% | 12.8% | -3.95% | -4.22% | -5.74% | 13.9% | 31.1% | 4.31% | 13.2% | -5.26% |
| O=c1c(-c2ccnc(NC3CCOCC3)n2)cnc2sc(Cl)cn12 | 5.59% | 16% | -4.95% | -8.63% | -2.66% | 17.7% | 12% | 1.58% | 0% | -10.8% |
| O=C(c1cccnc1)N1CCn2nnc(COc3cccnc3)c2C1 | -4.23% | 1.3% | -1.59% | -6.13% | 4.45% | 14% | -1.63% | 7.89% | 7.69% | 2.46% |
| Cc1cnn(CC2CCCN2C(=O)c2ccc(OC(C)C)nc2)c1 (stereo not given) | -0.574% | -2.56% | 12.5% | 0.657% | 4.92% | -5.89% | -3.81% | -3.35% | 1.21% | 2.64% |
| COc1cccc(-c2noc(C3CCN(Cc4cn(C)nc4C)C3)n2)c1 (stereo not given) | -3.83% | 14.7% | 3.58% | 5.72% | -1.33% | 14.1% | 31.6% | 6.35% | 20% | -24.7% |
| COc1c(CNC2CCSc3ccc(F)cc32)c(C)nn1C (stereo not given) | 0.667% | 13% | 7.38% | -0.373% | -12.5% | 10.9% | 64.7% | 5.88% | 11.8% | -4.85% |
